Results on 14 compounds are retold here after PubChem BioAssay (EPA / NIEHS).

Values joined by “and” are separate entries in the source; they are usually repeats but may differ in a detail not shown here. Equal entries are not always repeated. The source holds several records for some structures; these can differ, active in one and inactive in another. Active and inactive are the calls of the source. Rule for the calls: active = hit-call score of the fitted dose curve at least 0.9, where 1 is the maximum; inactive = score below 0.9.

A word on the AC50: it is the concentration at which the activity in the assay is half-maximal.

Read-out in the experiment: Interleukin-8 (IL8), CXCL8 (gene 3576)
Description: BSK_IMphg_IL8: BioMAP Diversity Plus: IMphg Assay for Interleukin-8 (IL8) Biomarker Activity (AID 2284277). Conditions: primary human endothelial cells with macrophages. The protocol:
BSK_IMphg is a cell-based, multiplexed-readout assay that uses venular endothelial cells and macrophages, a human vascular primary cell, with measurements taken at 24 hours after chemical dosing in a microplate: 96-well plate.BSK_IMphg_IL8 is an assay component measured in the BSK_IMphg assay. It measures IL-8 antibody related to regulation of gene expression using ELISA technology.Data from the assay component BSK_IMphg_IL8 was analyzed at the endpoint, BSK_IMphg_IL8, in the positive analysis fitting direction relative to DMSO as the negative control and baseline of activity. Using a type of binding reporter, gain or loss-of-signal activity can be used to understand protein changes. To generalize the intended target to other relatable targets, this assay endpoint is annotated to the 'cytokine' intended target family, where the subfamily is 'interleukins'.
The levels of cell surface (or secreted, indicated by the prefix "s") biomarker endpoints were measured by ELISA. Overt cytotoxicity to cells in confluent adherent cultures (all systems other than the BT system) was assessed by measuring total protein levels using sulforhodamine B (SRB) staining in parallel cultures at the time of biomarker measurements, indicated as SRB endpoints. For proliferation assays for adherent cell types, individual cell types are cultured at sub-confluence and relative cell numbers quantified by SRB staining at time points optimized for each system (48 h: 3C and CASM3C systems; 72 h: BT and HDF3CGF systems; 96 h: SAg system). SRB was performed by staining cells with 0.1% SRB after fixation with 10% TCA and reading wells at 560 nm.Viability and proliferation of PBMC (T cells) was quantified by Alamar Blue reduction for the SAg and BT systems. For PBMC viability (referred to as PBMC Cytotoxicity within the assay endpoint names), cells were plated (75,000/well in a 96-well plate) and then chemical samples added for 1 h before addition of activators, SEB and TSST-1 (20 ng/mL final concentration each). Cells were incubated for 90 h. Then, Alamar Blue (20 uL/well) (Invitrogen, Cat DAL1100) was added for 6 h, and the plates were read with a fluorescence microplate reader at 546/580 nm (excitation/emission). For PBMC proliferation, cells were plated and activated as above but incubated for only 16 h prior to addition of Alamar Blue. Plates were read after 6 h.
In the case of `O=C(O)C(F)(F)OC(F)(F)C(F)(F)OC(F)(F)F`, the half-maximal activity concentration (AC50) was 22 µM (active) and the result was inactive.

Take `FC(F)(F)C(F)(C(F)(F)F)C(F)(F)C(F)(F)CC1CO1` (stereo unspecified): the result was inactive.

On to `OCC(F)(F)OC(F)(F)C(F)(F)OC(F)(F)C(F)(F)OC(F)(F)F`, for which the result was inactive.

Turning to `O=C(O)C(F)(OC(F)(F)C(F)(F)C(F)(F)F)C(F)(F)F` (stereo unspecified), the outcome was inactive and the AC50 was 5.95 µM (active).

For the compound `OCC(F)(F)OC(F)(F)C(F)(F)OC(F)(F)CO`, the outcome was inactive.

On to `O=C(O)C(F)(F)C(F)(F)C(=O)O`, for which the outcome was inactive.

With `O=S(=O)(F)C(F)(F)C(F)(F)C(F)(F)C(F)(F)C(F)(F)C(F)(F)C(F)(F)C(F)(F)F`, the outcome was inactive.

Take `COC(=O)C(F)(F)C(F)(F)OC(F)(C(F)(F)F)C(F)(F)OC(F)=C(F)F` (stereo unspecified): the AC50 is 1.61 µM (active) and 1.92 µM (active).

Regarding `O=C(O)C(F)(F)OC(F)(F)C(F)(F)OC(F)(F)C(=O)O`, the outcome was inactive.

For the compound `OCC(F)(F)OC(F)(F)C(F)(F)OC(F)(F)C(F)(F)OC(F)(F)CO`, the outcome was inactive.

Take `CC(O)C(F)(F)C(F)(F)F` (stereo unspecified): the result was inactive.

For `O=C(O)C=CC(F)(C(F)(F)F)C(F)(F)F`, the result was inactive.

With `NC(=O)C(F)(F)C(F)(F)F`, the outcome was inactive.

In the case of `C=CC(=O)OCC(F)(F)C(F)F`, the result was inactive.
